D2 PAM-1: D2 dopamine receptor (human) potentiation. 340,000 tested, 0.34% active. HEK293 T-REx D2, calcium flux, EC20 dopamine potentiation. potentiation, % at 10 µM;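 active means potentiation over 3 SD above the plate norm, cut at about 30% in these data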; further: 0% is about no effect
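Cells plated with tetracycline inducer and held overnight at 30 C; calcium dye loaded 30–90 min at room temperature; baseline taken, compound added and read 180 s; EC20 dopamine then added and read 180 s.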
D2 PAM-2: human D2 receptor positive allosteric modulation; P14416; DiscoveRx D2 beta-arrestin cells, luminescence, 90 min; 100% = 57 uM dopamine signal; potentiation, % (no concentration beside the values); 360,000 tested, 0.23% active; in the data active means potentiation above about 50%; inconclusive means mostly about 30% to 49%
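D2 cells co-treated with compound plus 50 nM dopamine (EC20) for 90 min at 37 deg C to detect potentiation. Beta-arrestin recruitment was read as enzyme-fragment luminescence after 1 h at ambient temperature. Full response was set by 57 uM dopamine.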
D2 ag-1: agonists of human D2 dopamine receptor. HEK293 T-REx D2 cells, calcium flux agonist mode. activation, % at 2 µM. 340,000 tested, 0.53% active. AID 485358;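 active means activation over 3 SD above normal in the single-dose calcium agonist read, cut at about 30% in these data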; further: 0% is about no effect
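Calcium-flux readout, 1 cycle/sec over 180 s following compound pin transfer, in inducible HEK293 Trex D2 cells (force-coupled); dopamine controls included. Positive calcium responses during this window marked compounds as potential agonists.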
D2 ag-2: agonists of human D2 dopamine receptor (beta-arrestin); AID 624465; P14416; activation, % (concentration not given with the values); DiscoveRx PathHunter D2 beta-arrestin, luminescence, 90 min; 100% = 57 uM dopamine signal; 360,000 tested, 0.084% active; in the data active means activation above about 40%; inconclusive means between about 15% and that limit
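Agonist mode: compounds alone added to overnight-plated D2 PathHunter cells for 90 min at 37 C, with 57 uM final dopamine (EC100) defining full response. Beta-arrestin recruitment detected by chemiluminescent reagent, read after 1 h at ambient temperature.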
D2 antagonist: antagonizes the human D2 dopamine receptor; inhibition, % at 10 µM; 340,000 tested, 2% active; HEK293 TREx D2 cells, calcium flux, dopamine EC80; P14416; in the data active means inhibition above about 30%; inactive means below that, where a call was filed; further: 0% is about no effect
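HEK293 T-REx D2 cells, tet-induced, calcium dye no-wash. Cpd pintool add, 180 s kinetic, then EC80 DA, 180 s kinetic. Ca flux read.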
D3 ag: D3 receptor agonism confirmed, beta-arrestin readout | shares compounds with D2 ag-1 | Potency, µM (top dose mostly 76.9 µM), without a hit: at the top dose activation, usual class: activators | 2,300 tested, 4% active | AID 720506 | DiscoveRx D3 beta-arrestin cells, luminescence, 90 min;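 further: potency means the concentration at half of the fitted maximal effect; 100% = dopamine control response; nearly all actives have a fitted effect of over 70% in size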
Target sequence (P35462 whole entry, looked up): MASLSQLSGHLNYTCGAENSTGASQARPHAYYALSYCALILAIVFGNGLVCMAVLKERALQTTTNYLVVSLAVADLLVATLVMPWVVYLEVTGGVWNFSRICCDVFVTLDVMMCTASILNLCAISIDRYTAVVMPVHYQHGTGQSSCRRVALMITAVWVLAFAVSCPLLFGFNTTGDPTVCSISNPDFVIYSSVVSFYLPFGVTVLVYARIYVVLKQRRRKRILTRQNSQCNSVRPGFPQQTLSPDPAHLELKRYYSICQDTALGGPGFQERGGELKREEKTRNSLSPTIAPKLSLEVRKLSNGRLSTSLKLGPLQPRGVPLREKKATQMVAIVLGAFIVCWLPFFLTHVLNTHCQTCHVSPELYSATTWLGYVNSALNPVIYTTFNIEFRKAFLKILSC
D2 ag-3: activates human D2 dopamine receptor in D3 counterscreen | 2,300 tested, 5.9% active | Potency, µM (highest dose often 76.9 µM), without a hit: at the highest dose activation, usual class: activators | shares compounds with D2 ag-1 | DiscoveRx PathHunter D2 beta-arrestin, luminescence, 90 min; response scale: percent relative to full dopamine signal; further: potency means the concentration at half of the fitted maximal effect; % of control where 0% means no effect; nearly all actives have a fitted effect of over 70% in size
* marks the source's active call; other numbers are inactive results; ? = inconclusive; · = no result shown. This is a sample that favours compounds with a hit; in the whole collection about 2.4% have one here. Unless noted, the call rests on the fitted dose curve; in most records, active means well fitted activation curve with a large enough effect; inconclusive means small, poorly fitted or top-dose-only effect; inactive means flat fitted curve, though single readings scatter.

SMILES	D2 PAM-1	D2 PAM-2	D2 ag-1	D2 ag-2	D2 antagonist	D3 ag	D2 ag-3
COc1ccc(C2c3ccc4ccccc4c3Oc3ncn(CCCO)c(=N)c32)cc1OC (centres undefined)	·	-4	·	-1	·	2%	4%
O=C(c1c(F)cccc1F)N1CCN(CCOc2ccccc2)CC1	-9	-9	60*	1	22	?	18%
COc1cc(C#Cc2c(-c3ccccc3OC)oc3ccccc23)cc(OC)c1	4	-2	3	-8	0	-2%	2%
COc1ccc(-n2c(=O)c3ccccc3n(Cc3cccc(C)c3)c2=O)cc1	-8	·	-1	·	·	·	·
CC(Oc1ccccc1)C(=O)NC1CCCCCCC1 (centres undefined)	7	-11	0	4	-12	·	·
CCN1CCc2c(sc(-n3cccc3)c2C(C)NC(=O)Nc2cc(Cl)c(OC)cc2OC)C1 (centres undefined)	-4	·	2	·	·	·	·
CCc1nc2nc(C)cc(Nc3ccc(OC)cc3OC)n2n1	8	·	-1	·	·	·	·
N/C(Cc1cccc2ccccc12)=N\OC(=O)c1cccs1	0	-15	9	-1	-17	·	·
Cn1c(=O)c2sccc2n2c(CCCC(=O)NC3CCCCC3)nnc12	1	·	1	·	·	·	·
S=C(Nc1ccccc1)N1CCN(c2ccccn2)CC1	-14	-2	45*	-3	16	-5%	4%
Cc1ccc2[nH]c3c(c2c1)CN(C(=O)CN1CCN(c2ccccn2)CC1)CC3	-9	3	31*	9	8	26%	18%
O=C(CCc1ccc(O)c(O)c1)N/N=C/c1cc2c(cc1[N+](=O)[O-])OCO2	-1	2	1	?	-5	·	·
COC(CNC(=O)Cn1nc(Cc2ccncc2)c2ccccc2c1=O)OC	2	-12	0	2	-13	-1%	4%
CCOC(=O)Cn1c(=O)n(-c2cccc(Cl)c2)c2nc(-c3ccccc3Cl)nc(C(N)=O)c21	3	·	-1	·	·	·	·
O=C(NNC(=S)NC1CCCCC1)c1sc2ccccc2c1Cl	-19	-11	0	-4	-19	·	·
O=C(COC(=O)c1ccc([N+](=O)[O-])cc1Cl)NCc1ccco1	0	7	0	8	-5	·	·
COc1cc(C)c(C)cc1S(=O)(=O)Nc1cccc(-c2ccc(N3CCOCC3)nn2)c1	-12	·	2	·	·	·	·
CCCCc1ccc(N/C(N)=N/c2nc(C)cc(C)n2)cc1	-14	-4	56*	?	43*	?	?
O=C(Nc1cccc(C(F)(F)F)c1)c1cc(CN2CCOCC2)on1	0	·	0	·	·	·	·
COc1cccc(NS(=O)(=O)c2ccc(S(=O)(=O)N3CCCC3)cc2)c1	17	-2	0	-2	-18	·	·
Cc1cc(=O)n2nc(N3CCC(C(=O)N4CCN(c5ccccc5)CC4)CC3)sc2n1	-1	-9	20	5	6	?	26%
O=C(Nc1nccs1)c1cccnc1	-7	-5	1	-2	12	-4%	-1%
Cc1c(CC(=O)NC(C)C)c(=O)oc2cc3c(cc12)CCC(C)(C)O3	8	-9	-1	6	3	·	·
COc1ccc(NCc2ccccc2-c2nnc(-c3ccccc3)o2)cc1Cl	1	·	0	·	·	·	·
S=C(Nc1ccc(Oc2ccccc2)cc1)N1CCN(c2ccccn2)CC1	7	0	13	1	-31	18%	4%
SMILES	D2 PAM-1	D2 PAM-2	D2 ag-1	D2 ag-2	D2 antagonist	D3 ag	D2 ag-3
CCCn1c(/C=C/c2ccco2)nc2ccccc21	-4	-14	10	3	-5	0%	8%
COc1ccccc1N1CCN(CC(=O)Nc2ccc(CN3CCCCC3)cc2)CC1	-24	-9	31*	12	39*	-7%	13%
CCOC(=O)c1ccc(NC(=O)CSc2nnc(C3CC3)n2C)cc1	11	-11	0	-3	-11	·	·
CCOc1ccc(C(=O)NCCn2cc(SCC(=O)Nc3ccccc3)c3ccccc32)cc1	17	·	2	·	·	·	·
COc1ccc(N2C(S)=C(C#N)C(=O)NC2c2ccco2)cc1 (centres undefined)	-20	-6	50*	3	9	1%	-3%
CCC(C)COC(c1ccccc1)(c1ccccc1)C(Oc1nc(C)cc(C)n1)C(=O)O (centres undefined)	-7	1	1	9	-4	·	·
Cc1ccccc1NC(=O)Cn1c(=O)n(Cc2ccco2)c(=O)c2cccnc21	-3	·	·	·	·	·	·
COc1ccc(CC(C)N2CCN(Cc3ccccc3)CC2)c(OC)c1 (centres undefined)	-21	-11	59*	5	83*	-5%	10%
CCCNc1nc2c(c(=O)[nH]c(=O)n2C)n1CCC(C)C	16	3	-1	-4	-2	·	·
COc1ccc(OC)c(-c2nc(CN3CCN(C(=O)c4ccco4)CC3)c(C)o2)c1	-11	-11	49*	8	16	5%	7%
Cc1c2c(nc3c(C)cccc13)OC(C)C2 (centres undefined)	5	0	23	0	26	4%	12%
CCC(=O)N1CCc2cc(S(=O)(=O)CCC(=O)NCc3ccc(C)cc3)ccc21	-5	-10	0	0	0	·	·
O=C(NCc1ccccc1Cl)c1cnc2sc(N3CCCCC3)nn2c1=O	·	·	0	·	·	·	·
CC(=O)c1ccc(OC(=O)C2CSC3(C)CCC(=O)N23)cc1 (centres undefined)	·	11	·	0	·	-4%	-2%
O=C(Cn1c(=O)n(Cc2nc(-c3ccccc3)no2)c(=O)c2ccccc21)Nc1cccc(C(F)(F)F)c1	5	·	·	·	·	·	·
Cc1cc(-c2ccc(C)c(S(=O)(=O)NCCCN3CCN(c4ccccc4F)CC3)c2)on1	-24	-8	70*	11	76*	?	?
CCOC(=O)c1nncc(-c2ccccc2)n1	16	-5	0	-2	2	-3%	-3%
COc1ccc(-n2c(=O)c3ccc(C(=O)NCc4ccc(C)cc4)cc3n(CC(=O)Nc3cccc(F)c3)c2=O)cc1	10	·	1	·	·	·	·
COc1ccccc1N1CCN(CCCNC(=O)Cn2ncc3c([nH]c4ccccc43)c2=O)CC1	-26	-34	27	-5	90*	-24%	7%
CNc1cncc(-c2cccc(C(=O)NC3CC3)c2)n1	·	-5	·	-4	·	·	·

From PubChem
